The full data set covers some 7,900 targets. This sample favours those with a hit. About 0.6% of all pairs of compound and target were hits. Unmarked numbers belong to inactive results.
Key:
Experiment in all cases: log2 fold change, soluble protein after heating vs DMSO (PISA); higher = thermal stabilisation; K562 cells, 10 uM, 30 min; active = over 0.2 and 3.5 SD of the protein, either way, in both replicates (recomputed)
erlotinib = compound: C#Cc1cccc(Nc2ncnc3cc(OCCOC)c(OCCOC)cc23)c1 [erlotinib]
How it was run: (§1)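 Soluble protein was defined as the supernatant after 21,000xg for 90 min. It came from K562 cells at 2×10^6 cells/mL given 10 μM compound for 30 min, heated in aliquots for 3 min across 48°C-58°C, pooled, and extracted in PBS with 0.5% NP-40 at 4°C, and was quantified by TMTpro 16plex LC-MS/MS with equalised channel sums. Thermal stability against control samples, from duplicates, is reported as log2 fold change.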

[1] = compound: C/C(=N\NC(=O)C1=CC(=CC=C1)S(=O)(=O)N2CCOCC2)/C3=C(C=CC(=C3)Cl)O
How it was run: as §1

[2] = compound: C1=CC(=C(C=C1Cl)C2=NC3=NC=CN=C3C(=N2)NC4=CC=NC=C4)F
How it was run: as §1

[3] = compound: C1=CC(=CC=C1C2=NC3=C(N2)C=C(C=C3)C(=O)N)OC4=CC=C(C=C4)Cl
How it was run: as §1

[4] = compound: C1=CC2=C(C=CC(=C2)/C=C\3/C(=O)NC(=NCC4=CC=CS4)S3)N=C1
How it was run: as §1

[5] = compound: C1=CC2=NC=CN=C2C=C1/C=C/3\C(=O)NC(=O)S3
How it was run: as §1

[6] = compound: C1=CC=C(C=C1)C2=NC(=C(N2)C3=CC=NC=C3)C4=CC(=C(C=C4)Cl)O
How it was run: as §1

[7] = compound: C1=CC=C2C(=C1)C3=NNC4=CC=CC(=C43)C2=O
How it was run: as §1

[8] = compound: C1CCN(C1)C(=O)NC2=CC=CC(=C2)NC3=NC=C(C(=N3)NCCC4=CN=CN4)Br
How it was run: as §1

[9] = compound: C1CN(CCC1(CC2=CC=C(C=C2)Cl)N)C3=NC=NC4=C3C=CN4
How it was run: as §1

Sequence of UniProt Q70IA6 (Q70IA6 whole entry, looked up): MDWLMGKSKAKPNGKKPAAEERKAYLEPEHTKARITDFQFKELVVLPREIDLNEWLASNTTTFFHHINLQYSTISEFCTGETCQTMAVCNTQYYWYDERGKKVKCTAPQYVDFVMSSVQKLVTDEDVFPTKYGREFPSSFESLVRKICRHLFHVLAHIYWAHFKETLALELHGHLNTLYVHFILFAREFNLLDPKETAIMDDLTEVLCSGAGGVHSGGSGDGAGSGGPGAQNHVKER
Sequence of UniProt Q9HCD5 (Q9HCD5 whole entry, looked up): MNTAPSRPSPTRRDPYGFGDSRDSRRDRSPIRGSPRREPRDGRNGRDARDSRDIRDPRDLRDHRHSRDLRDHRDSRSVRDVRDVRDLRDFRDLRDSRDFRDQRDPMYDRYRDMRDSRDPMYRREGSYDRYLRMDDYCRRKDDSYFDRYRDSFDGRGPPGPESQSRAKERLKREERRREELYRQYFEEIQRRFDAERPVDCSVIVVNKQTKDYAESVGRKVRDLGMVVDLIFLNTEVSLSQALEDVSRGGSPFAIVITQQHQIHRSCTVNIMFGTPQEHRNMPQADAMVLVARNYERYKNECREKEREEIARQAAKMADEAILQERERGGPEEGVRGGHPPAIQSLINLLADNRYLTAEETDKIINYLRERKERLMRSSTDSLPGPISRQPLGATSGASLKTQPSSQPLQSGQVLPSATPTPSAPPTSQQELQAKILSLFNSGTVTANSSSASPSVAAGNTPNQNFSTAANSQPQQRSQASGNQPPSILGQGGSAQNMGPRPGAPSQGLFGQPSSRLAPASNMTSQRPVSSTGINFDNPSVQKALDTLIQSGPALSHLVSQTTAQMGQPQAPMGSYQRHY
Sequence of UniProt Q9BPX3 (Q9BPX3 whole entry, looked up): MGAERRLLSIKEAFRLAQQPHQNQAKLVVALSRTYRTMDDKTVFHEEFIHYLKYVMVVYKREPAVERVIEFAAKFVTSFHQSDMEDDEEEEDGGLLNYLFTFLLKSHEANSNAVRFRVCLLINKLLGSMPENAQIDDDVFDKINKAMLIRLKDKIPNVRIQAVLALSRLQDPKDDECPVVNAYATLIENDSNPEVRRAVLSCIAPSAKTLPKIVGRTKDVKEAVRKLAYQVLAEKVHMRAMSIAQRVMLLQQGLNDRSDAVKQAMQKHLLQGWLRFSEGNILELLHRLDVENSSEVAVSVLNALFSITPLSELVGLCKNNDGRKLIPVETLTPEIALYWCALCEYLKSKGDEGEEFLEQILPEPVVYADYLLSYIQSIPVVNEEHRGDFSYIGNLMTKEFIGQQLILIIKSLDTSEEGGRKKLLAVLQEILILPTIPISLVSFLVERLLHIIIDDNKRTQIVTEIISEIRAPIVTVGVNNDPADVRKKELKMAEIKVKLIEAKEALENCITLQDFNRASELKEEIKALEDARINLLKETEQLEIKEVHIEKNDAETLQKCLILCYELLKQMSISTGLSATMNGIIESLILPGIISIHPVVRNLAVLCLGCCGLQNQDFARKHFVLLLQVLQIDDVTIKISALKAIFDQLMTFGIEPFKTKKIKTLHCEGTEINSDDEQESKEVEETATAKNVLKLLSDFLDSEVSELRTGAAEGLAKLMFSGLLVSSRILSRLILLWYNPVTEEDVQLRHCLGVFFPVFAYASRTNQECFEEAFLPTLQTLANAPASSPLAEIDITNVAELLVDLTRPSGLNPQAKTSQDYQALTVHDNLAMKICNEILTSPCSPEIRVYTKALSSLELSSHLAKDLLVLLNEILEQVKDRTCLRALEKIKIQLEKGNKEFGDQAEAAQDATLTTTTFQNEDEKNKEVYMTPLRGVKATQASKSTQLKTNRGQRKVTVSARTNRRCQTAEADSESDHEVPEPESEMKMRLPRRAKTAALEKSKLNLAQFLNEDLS
Sequence of UniProt Q9BS92 (Q9BS92 whole entry, looked up): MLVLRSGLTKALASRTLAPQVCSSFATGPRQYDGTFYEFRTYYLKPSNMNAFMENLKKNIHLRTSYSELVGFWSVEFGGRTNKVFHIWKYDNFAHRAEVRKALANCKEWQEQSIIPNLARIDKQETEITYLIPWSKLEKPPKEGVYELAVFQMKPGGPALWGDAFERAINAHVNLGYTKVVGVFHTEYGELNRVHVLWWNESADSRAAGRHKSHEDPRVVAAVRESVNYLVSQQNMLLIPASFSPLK
Sequence of UniProt P40692 (P40692 whole entry, looked up): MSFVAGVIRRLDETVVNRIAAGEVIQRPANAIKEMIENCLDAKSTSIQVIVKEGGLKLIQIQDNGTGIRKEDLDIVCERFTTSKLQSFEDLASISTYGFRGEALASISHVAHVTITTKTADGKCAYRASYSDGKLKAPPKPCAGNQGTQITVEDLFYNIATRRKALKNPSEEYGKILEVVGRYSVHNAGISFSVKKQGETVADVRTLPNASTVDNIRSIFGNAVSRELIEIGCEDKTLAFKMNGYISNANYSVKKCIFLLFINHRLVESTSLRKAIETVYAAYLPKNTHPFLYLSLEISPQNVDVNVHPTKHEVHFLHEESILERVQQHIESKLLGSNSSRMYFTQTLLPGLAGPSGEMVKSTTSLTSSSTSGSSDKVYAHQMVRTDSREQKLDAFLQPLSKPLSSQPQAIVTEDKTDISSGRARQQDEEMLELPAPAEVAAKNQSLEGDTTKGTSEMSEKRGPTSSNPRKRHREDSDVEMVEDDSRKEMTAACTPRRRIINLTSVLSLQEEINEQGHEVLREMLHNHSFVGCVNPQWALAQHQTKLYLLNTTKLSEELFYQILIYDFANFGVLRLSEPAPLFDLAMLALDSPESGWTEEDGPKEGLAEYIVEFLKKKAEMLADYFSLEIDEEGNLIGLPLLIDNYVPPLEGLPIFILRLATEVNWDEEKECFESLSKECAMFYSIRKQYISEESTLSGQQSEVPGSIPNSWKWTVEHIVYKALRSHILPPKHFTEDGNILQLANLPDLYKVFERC
Sequence of UniProt Q9H6N6 (Q9H6N6 whole entry, looked up): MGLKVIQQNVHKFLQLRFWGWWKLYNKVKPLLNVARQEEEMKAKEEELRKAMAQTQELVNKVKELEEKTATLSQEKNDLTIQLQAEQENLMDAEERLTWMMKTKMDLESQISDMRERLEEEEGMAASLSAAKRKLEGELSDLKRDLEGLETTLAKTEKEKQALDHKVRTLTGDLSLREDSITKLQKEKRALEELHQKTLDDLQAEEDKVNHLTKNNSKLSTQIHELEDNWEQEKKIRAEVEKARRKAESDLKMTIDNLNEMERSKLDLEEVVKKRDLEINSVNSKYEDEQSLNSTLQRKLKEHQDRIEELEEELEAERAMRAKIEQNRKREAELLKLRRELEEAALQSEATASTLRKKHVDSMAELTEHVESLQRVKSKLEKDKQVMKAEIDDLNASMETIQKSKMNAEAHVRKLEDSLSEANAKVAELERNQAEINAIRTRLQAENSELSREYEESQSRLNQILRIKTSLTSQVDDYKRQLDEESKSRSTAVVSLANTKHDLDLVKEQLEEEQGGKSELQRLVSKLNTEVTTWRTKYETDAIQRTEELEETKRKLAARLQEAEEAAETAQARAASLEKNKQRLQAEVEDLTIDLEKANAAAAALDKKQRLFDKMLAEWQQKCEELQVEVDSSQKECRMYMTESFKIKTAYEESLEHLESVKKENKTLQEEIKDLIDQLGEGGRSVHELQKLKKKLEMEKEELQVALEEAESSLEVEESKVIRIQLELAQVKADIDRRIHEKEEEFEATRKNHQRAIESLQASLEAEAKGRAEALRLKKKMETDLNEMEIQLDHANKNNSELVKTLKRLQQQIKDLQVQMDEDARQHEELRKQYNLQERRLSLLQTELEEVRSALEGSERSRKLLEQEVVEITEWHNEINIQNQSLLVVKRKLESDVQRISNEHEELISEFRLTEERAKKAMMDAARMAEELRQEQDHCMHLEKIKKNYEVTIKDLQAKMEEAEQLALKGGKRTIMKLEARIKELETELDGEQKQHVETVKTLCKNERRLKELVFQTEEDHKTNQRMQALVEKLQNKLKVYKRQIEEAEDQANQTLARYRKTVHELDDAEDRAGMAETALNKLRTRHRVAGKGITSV
Sequence of UniProt O75052 (O75052 whole entry, looked up): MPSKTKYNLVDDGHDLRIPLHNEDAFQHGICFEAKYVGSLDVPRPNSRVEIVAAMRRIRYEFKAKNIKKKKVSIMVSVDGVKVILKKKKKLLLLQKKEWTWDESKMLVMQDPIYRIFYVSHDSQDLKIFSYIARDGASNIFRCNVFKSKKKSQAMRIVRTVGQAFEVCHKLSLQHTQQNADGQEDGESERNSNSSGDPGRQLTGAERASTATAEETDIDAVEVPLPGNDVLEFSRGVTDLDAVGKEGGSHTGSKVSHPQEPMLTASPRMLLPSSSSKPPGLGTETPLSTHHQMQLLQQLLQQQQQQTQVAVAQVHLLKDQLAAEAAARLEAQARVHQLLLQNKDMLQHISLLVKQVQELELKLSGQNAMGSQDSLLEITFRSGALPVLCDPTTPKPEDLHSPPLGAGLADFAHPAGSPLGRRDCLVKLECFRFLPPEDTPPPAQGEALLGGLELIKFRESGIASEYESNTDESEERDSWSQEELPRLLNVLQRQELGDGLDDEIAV
Sequence of UniProt Q8WZ82 (Q8WZ82 whole entry, looked up): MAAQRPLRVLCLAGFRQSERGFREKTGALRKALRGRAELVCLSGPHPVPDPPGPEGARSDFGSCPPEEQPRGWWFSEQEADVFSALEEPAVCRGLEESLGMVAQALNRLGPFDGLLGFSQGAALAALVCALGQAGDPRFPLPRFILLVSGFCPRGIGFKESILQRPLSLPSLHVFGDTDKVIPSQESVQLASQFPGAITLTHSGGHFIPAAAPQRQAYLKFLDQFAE
Sequence of UniProt Q9Y605 (Q9Y605 whole entry, looked up): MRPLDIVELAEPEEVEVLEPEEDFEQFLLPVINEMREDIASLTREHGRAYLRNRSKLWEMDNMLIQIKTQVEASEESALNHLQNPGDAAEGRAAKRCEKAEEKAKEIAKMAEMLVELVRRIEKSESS
Sequence of UniProt Q69YL0 (Q69YL0 whole entry, looked up): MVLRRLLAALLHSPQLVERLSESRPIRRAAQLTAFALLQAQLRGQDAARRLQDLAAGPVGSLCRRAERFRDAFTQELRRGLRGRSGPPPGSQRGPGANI

Target | log2 fold change (erlotinib) | log2 fold change [1] | log2 fold change [2] | log2 fold change [3] | log2 fold change [4] | log2 fold change [5] | log2 fold change [6] | log2 fold change [7] | log2 fold change [8] | log2 fold change [9]
NRF1 isoform 4 (UniProt Q16656) | 0.079 | 0.012 | -0.161 | -0.028 | 0.053 | -0.001 | -0.012 | -0.116 | -0.051 | -0.003
MORC3 (UniProt Q14149) | 0.022 | 0.084 | 0.171 | 0.035 | -0.024 | 0.068 | 0.012 | 0.014 | -0.026 | -0.162
MKNK1 (UniProt Q9BUB5) | 0.305 (active) | 0.09 | -0.05 | 0 | 0.011 | 0.081 | -0.028 | 0.001 | -0.051 | -0.066
OXSM (UniProt Q9NWU1) | -0.079 | 0.024 | 0.005 | 0.055 | -0.052 | -0.001 | 0.053 | -0.034 | -0.042 | 0.019
NELFCD (UniProt Q8IXH7) | 0.096 | 0.034 | 0.121 | -0.154 | 0.056 | 0.031 |  | 0.06 |  | 
NAGPA (UniProt Q9UK23) | 0.046 | 0.023 | 0.046 | 0.056 | 0.033 | -0.018 |  | -0.025 | -0.013 | 0.148
NCAPG (UniProt Q9BPX3) | -0.007 | 0.114 | 0.013 | -0.03 | 0.005 | 0.002 | 0.027 | 0.043 | -0.044 | -0.104
MLH1 (UniProt P40692) |  | 0.027 | 0.077 |  | -0.038 | 0.096 |  | 0.053 | -0.165 | 0.039
NA (UniProt B2RBV5) |  |  | -0.068 |  |  | -0.015 |  |  |  | 
NOS1AP (UniProt O75052) | 0.134 |  | 0.517 | -0.006 |  | -0.02 | -0.248 |  | -0.208 | 1.09 (active)
NUDT6 (UniProt P53370) | -0.022 |  | 0.155 | 0.103 |  |  | -0.12 |  | 0.121 | 0.35
MOB3B (UniProt Q86TA1) | -0.305 | 0.302 |  | -0.271 | 0.24 | -0.056 |  | -0.092 | -0.186 | 0.059
MON1A (UniProt Q86VX9) | -0.119 |  | 0.022 | 0 |  | -0.262 | -0.017 |  | 0 | 0.135
NAP1L1 (UniProt B7Z9C2) | 1.01 | 0.122 |  | -0.051 | 0.156 | 0.175 |  | -0.178 |  | 
NEU3 isoform 2 (UniProt Q9UQ49) | 0.164 |  |  | 0 |  |  |  |  |  | 
NOLC1 isoform 3 (UniProt Q14978) | 0.002 |  |  | 0.183 |  |  |  |  |  | 
MRFAP1 (UniProt Q9Y605) | -0.007 | -0.019 |  | -0.013 | -0.334 | 0.014 | -0.045 | 0.141 | -0.162 | -0.106
MTHFD1, A0A384N5Y3 |  | 0.056 | 0.081 |  | 0.146 | -0.06 | 0.036 | 0.01 | -0.004 | 0.033
MITF (UniProt O75030) | -0.021 | -0.015 |  | 0.041 | -0.011 |  |  | 0.047 |  | 
NFYB (UniProt P25208) | 0.092 | -0.102 |  | -0.153 | -0.047 | 0.064 | -0.036 | -0.045 | 0.01 | -0.069
OAF (UniProt Q86UD1) | -0.115 |  |  | 0.05 |  |  | -0.174 |  |  | 
ORC3 (UniProt Q9UBD5) |  | 0.097 |  |  | -0.104 |  |  | 0.105 |  | 
NKTR (UniProt P30414) | 0.597 |  |  | 0.028 |  | -0.149 |  |  |  | 

Target | log2 fold change (erlotinib) | log2 fold change [1] | log2 fold change [2] | log2 fold change [3] | log2 fold change [4] | log2 fold change [5] | log2 fold change [6] | log2 fold change [7] | log2 fold change [8] | log2 fold change [9]
OVCA2 (UniProt Q8WZ82) |  | 0.23 |  |  | 0.108 | 0.268 | -0.044 | -0.131 |  | 
NPC1L1 (UniProt Q9UHC9) |  | 0.006 |  |  | 0.073 | 0.143 |  | -0.02 | 0 | -0.033
NCOA5 (UniProt Q9HCD5) | -0.057 |  |  | 0.156 |  |  | -0.094 |  |  | 
MXRA7 isoform 3 (UniProt P84157) |  |  |  |  |  |  | -0.08 |  |  | 
MSANTD2 (UniProt Q6P1R3) |  |  | 0.012 |  |  |  |  |  | -0.081 | -0.052
MT-ND2 (UniProt P03891) | -0.067 | -0.063 |  | 0.062 | -0.108 | 0.104 | 0.116 | 0.044 | -0.016 | -0.093
NA, A0A494C071 |  | 0 | 0.197 |  | -0.005 | 0.079 |  | -0.018 | 0.136 | 0.114
NIPSNAP2 (UniProt C9J7B1) |  | -0.171 |  |  | -0.16 | 0.057 |  | -0.138 |  | 
OXR1 isoform 2 (UniProt Q8N573) |  | 0.137 | -0.362 |  | -0.034 |  | -0.056 | 0.068 | 0.02 | -0.022
MOB2 isoform 3 (UniProt Q70IA6) | 0.029 |  | -0.077 | -0.001 |  | 0.06 | 0.025 |  | 0.135 | -0.22
MYSM1 (UniProt Q5VVJ2) |  |  |  |  |  | 0.173 | 0.37 |  |  | 
MRM2 (UniProt Q9UI43) | 0.023 | 0.182 |  | 0.031 | 0.185 |  |  | 0.121 | -0.017 | -0.002
NCBP2AS2 (UniProt Q69YL0) | 0.033 | 0.104 |  | 0.054 | 0 | 0.106 | -0.029 | 0.148 | 0.048 | 0.113
NIPSNAP3B (UniProt Q9BS92) | -0.061 | -0.014 |  | -0.071 | -0.159 | 0.031 |  | 0.007 | 0.008 | 0.051
NA (UniProt J3KR12) |  |  | -0.073 |  |  | 0.254 | 0.075 |  |  | 
NA, A0A2R8Y3M9 |  | -0.335 |  |  | 0.355 | 0.132 | -0.072 | -0.137 |  | 
NUDT7 (UniProt P0C024) | -0.246 |  | -0.282 | 0.148 |  | -0.066 | -0.118 |  | 0.158 | -0.024
NA, A0A1W2PSA9 |  | -0.065 |  |  | -0.111 |  | -0.008 | -0.104 | 0.101 | -0.086
MYLK (UniProt Q15746) | 0.25 |  |  | -0.146 |  | -0.005 | 0.291 |  | 0.008 | -0.066
MPHOSPH8 isoform 2 (UniProt Q99549) |  | 0.033 | 0.24 |  | -0.044 |  | -0.055 | -0.086 | -0.02 | -0.065
MYH16 (UniProt Q9H6N6) | -0.044 | 0.102 |  | 0.049 | -0.21 | 0.284 |  | 0.044 | -0.089 | -0.082
NDUFA7 (UniProt M0R0N0) | 0.101 |  |  | -0.051 |  | 0.015 |  |  |  | 
P4HA2 (UniProt O15460) | -0.075 |  | -0.548 (active) | 0.034 |  | -0.025 | -0.02 |  | -0.016 | -0.035
